Compounds with a hit are over-represented: about 1.4% of the library has one in this group of screens.
CR mimetic SO = reduction of superoxide in aged yeast, primary screen, HTS; actives 0.18% (n = 330,000); superoxide response (% of plate mean), % at 10 µM; S. cerevisiae aged cells, superoxide DHE fluorescence; active compounds read low;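 active = superoxide response under a set limit, about three screen SD below normal, cut at about 65% in these data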;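 also: yeast aged for seven days with compound at 30 °C before DHE staining; 100% = average MFI of all compound-treated wells on the plate with controls excluded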
MIN6 prolif = inducers of MIN6 beta-cell proliferation, primary screen, ATP luminescence, uHTS; actives 0.29% (n = 330,000); MIN6 cells proliferation, ATPlite luminescence, 48 h; cells starved in 0.2% serum; 100% = growth in 10% serum; proliferation, % at 10 µM; AID 2380, 2010;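 active = compounds whose signal lies at least 3.5 SD above the mean of all wells on their plate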;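 also: 0% = DMSO-treated cells in low-serum medium and 100% = 10% serum control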
HSV augment = enhancers of HSV replication in host cells, fold increase, host cell viability; HSV replication augmentation in cells; maximum fold increase; actives 0.005% (n = 220,000); AID 1956, 2009; in the data active = maximum fold increase above about 1.5; inconclusive = no clear call, values can overlap the other calls; tested in PC3 cells
pCIP destab = p/CIP-EGFP fusion destabilizers, primary screen, fluorescence, F442A cells. Q05BA5. 16 h. decrease of EGFP signal, % at 10 µM. actives 0.01% (n = 290,000);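 active = EGFP signal decrease of at least 30% at 10 µM or well 3 SD below plate mean, unless failing retest; inactive = the rest, including hits failing retest or dose response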
H9c2 protect = cardioprotection against H2O2-induced cell death, primary screen, uHTS, H9c2 cells, ATPLite luminescence; H9c2 cardiomyocytes, H2O2 injury protection, 2 h; actives 0.63% (n = 360,000); AID 588492, 2011; protection from H2O2 cell death, % at 20 µM;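 active = compounds giving at least 50% protection of heart cells from peroxide-induced death in the single-dose screen, raw or plate-pattern-corrected value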;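 also: 0% = DMSO wells with peroxide and 100% = DMSO wells without peroxide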
V-ATPase pH = regulators of yeast V-ATPase proton pumping, primary screen, pHLuorin cytosolic pH fluorescence; S. cerevisiae; response, % at 10 µM; actives 0.37% (n = 350,000); AID 504577, 2011; in the data active = response mostly above about 7.3%, no sharp cut-off; inactive = mostly below about 5.4%; also: actives read high
Active calls of the source: *; i = inactive; u = inconclusive; x = no result given.

SMILES	CR mimetic SO	MIN6 prolif	HSV augment	pCIP destab	H9c2 protect	V-ATPase pH
c1coc(-c2nnc3sc(Cc4cccs4)nn23)c1	112	-3	i	4	65*	-2
CCN(CC)C(=O)c1[nH]cnc1C(=O)NCC(=O)OCc1ccccc1	103	1	x	-5	105*	-2
COc1ccc(-n2c(C)cc(C(=O)CN3CCCCC3)c2C)cc1	97	-3	i	-5	-2	1
CN1CCN(C(=O)C(N)Cc2ccccc2)CC1 (configuration not stated)	106	-2	i	-3	10	-2
O=C(N/N=C/c1ccncc1)c1ccc(COc2cccc3cccnc23)cc1	106	-3	i	-5	64*	0
COc1ccc(/C(C)=N/NC(=O)c2cc(-c3cccnc3)nc3ccccc23)cc1	90	2	i	1	-1	2
CCN(CC)S(=O)(=O)c1ccc2oc(C(=O)N3CCCCCC3)c(C)c2c1	102	-1	i	38*	-11	-2
Cn1nc(C(=O)Nc2ccccc2)c2c1-c1ccccc1S(=O)(=O)C2	78	0	x	-1	16	14*
CNc1c(NS(=O)(=O)c2ccc(OC)c(Cl)c2)c(=O)oc2ccccc12	84	-6	x	-6	4	0
Cc1ccc(SCc2cc(=O)[nH]c(/N=C(\N)Nc3ccc(C)c(C)c3)n2)cc1	107	1	i	-12	-4	0
COc1cc(S(=O)(=O)Nc2c(C)cc(C)cc2C)ccc1Cl	100	-5	i	-10	-3	9
O=C(c1n[nH]c(=O)c2ccccc12)N1CCN(Cc2ccc3c(c2)OCO3)CC1	108	-2	i	0	8	-1
CCCn1c(=O)c(C(=O)NCCc2ccc(Cl)cc2)c(O)c2ccccc21	103	-4	x	-1	54*	-1
CC[C@H](C)[C@@H]1NC(=O)c2cc([N+](=O)[O-])cc(F)c2NCCCC[C@@H](C(N)=O)NC(=O)[C@H](CC(N)=O)NC1=O	102	-4	i	0	0	-2
C[N+](C)(C)C(Cc1c[nH]c2ccccc12)C(=O)[O-] (configuration not stated)	x	0	i	6	x	x
O=C(NCCC1=CCCCC1)c1c(O)nc2sccn2c1=O	80	-6	x	x	-1	-2
O=[N+]([O-])c1ccccc1S(=O)(=O)N1CCSCC1	99	0	x	x	-4	4
O=C(N/N=C/c1ccccc1O)C1CC(=O)N(c2ccc(Cl)cc2)C1 (configuration not stated)	96	-7	x	-12	55*	3
Cc1ccc(S(=O)(=O)N2CCN(C(=O)c3cccc(F)c3)CC2)cc1	88	-2	i	1	4	-1
COc1ccc2oc(C(=O)OCC(=O)N(C)CC(=O)Nc3ccc(C)cc3)c(C)c2c1	106	-1	x	x	-2	2
COc1ccc2[nH]c3c(c2c1)CCNC3c1ccc([N+](=O)[O-])o1 (configuration not stated)	86	-5	x	-28	60*	3
CC1CC(OC(=O)C2CCN(S(=O)(=O)c3ccc(F)cc3)CC2)C(=O)O1 (configuration not stated)	x	-2	x	x	9	-4
COCC(=O)N1CCC2CC1c1c(-c3ccc(C(F)(F)F)cc3)cccc12 (configuration not stated)	x	x	x	x	10	-1
COc1cc(/C=C/C(=O)Nc2ccc3nc4n(c(=O)c3c2)CCCC4)cc(OC)c1OC	97	-1	i	-8	54*	-3
O=C(CCSc1nc2ccccc2s1)N/N=C/c1c(O)ccc2ccccc12	98	-5	i	-4	54*	0
SMILES	CR mimetic SO	MIN6 prolif	HSV augment	pCIP destab	H9c2 protect	V-ATPase pH
CC/C=C/C(=O)N1CC2(CC(c3cccc(NC(=O)COc4ccc(Cl)cc4)c3)=NO2)C[C@H]1C(N)=O (some centres not stated)	99	-4	i	-6	-2	2
CCN1C(=O)[C@H]2[C@@H](c3ccc(-c4ccc(C(C)=O)cc4)cc3)N[C@@](C)(C(=O)OC)[C@H]2C1=O	99	-4	x	x	52*	3
O=C(NNC(=O)c1cccnc1SCc1cccc([N+](=O)[O-])c1)c1ccccn1	110	0	i	-6	83*	-4
COc1cccc(N=Nc2c(=O)[nH]n3c(C)cc(C)nc23)c1	91	-3	i	-2	8	-1
C/C(=N\NC(=O)CCCNc1ccc(C)cc1)c1ccccn1	92	-4	i	-4	58*	1
O=C(NCc1ccccc1)C(=O)NCC(c1ccco1)N1CCN(c2ccccc2F)CC1 (configuration not stated)	102	-2	i	-8	4	5
O=C(CCl)NN1C(=O)NC2(CCCCC2)C1=O	92	-5	i	-1	-6	-3
O=c1c(Cc2ccc(F)cc2)c(O)ccn1Cc1cccc(Cl)c1	80	0	i	-14	7	-2
CC(C)CC(C(=O)NC1CCCC1)N(Cc1cccs1)C(=O)c1snc(C(N)=O)c1N (configuration not stated)	92	1	i	-2	48	8
N#C/C(=C\c1ccc(O)c(O)c1)S(=O)(=O)c1ccccc1	97	0	i	-2	51*	-1
CCN(CC)CCNC(=O)CCc1n[nH]c(=O)c2ccccc12	107	0	i	1	81*	-1
COc1cc(-c2cc(O)c(-c3ccc4ccccc4n3)c(=O)[nH]2)cc(OC)c1OC	x	x	x	x	62*	-5
Cc1cccc(NC(=O)CCC(=O)N/N=C/c2cc([N+](=O)[O-])ccc2O)c1	103	0	i	4	58*	7
O=C(CNC(=O)c1ccco1)N/N=C/c1cc(Br)ccc1O	101	0	x	6	40	5
COc1ccc(NS(=O)(=O)c2cc(NC(=O)Cc3n[nH]c(=O)c4ccccc34)ccc2OC)cc1	x	x	x	x	70*	-3
Cc1ccccc1OCC(=O)NNC(=O)Cn1[nH]c(=O)c2ccccc2c1=O	105	-2	x	x	53*	2
N#C/C(=C\c1ccc(O)c(O)c1)C(=O)NCCCc1ccccc1	106	-4	i	-14	89*	-3
O=C(NNC(=O)C1CCCO1)c1ccc([N+](=O)[O-])cc1 (configuration not stated)	130	0	x	-6	0	4
CCn1c(NC(=O)c2ccccc2)nc2ccccc21	105	2	i	4	8	4
Oc1ccc(/C=N/N2CCCCC2)cc1O	91	-5	x	-5	69*	2
COc1ccc(OC)c(NC(=O)c2sc3ncnc(N4CCN(c5ccccn5)CC4)c3c2C)c1	92	-1	x	8	86*	-1
Cc1cc(-n2c(C)cc(C(=O)COc3ccc4ccc(=O)oc4c3)c2C)no1	75	0	i	2	70*	5
O=C(N/N=C/c1cc(Cl)cc(Cl)c1O)c1ccncc1	94	-6	u	-15	50*	1

Source: PubChem (several laboratories)
